Test results as given in PubChem BioAssay (NCATS).
“And” between values parts separate entries of the source, which are not always exact repeats. Equal values may be shown once. Records with an inconclusive call do not appear. The source made the active and inactive calls. Unless noted, the rule behind the calls is not given here.

Key:
[1] = qHTS assay for cell viability of HEK293 cells (AID 743288; active = well fitted cell-killing curve with a large enough effect; note: % is set by controls: 0 for no effect and ±100 for the full control effect; nearly all actives have a fitted effect of over 50% in size); settings: ATP luminescence (CellTiter-Glo), 18 h, hits give low values
How it was run: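 Viable-cell counts were inferred from luciferase-based ATP content in HEK293 cells seeded at 2,000/well, pre-incubated ≥5 h, then dosed with DMSO-solubilised compounds for 18 h at 37 C.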

[2] = qHTS assay for cell viability of the p53RE-bla HCT-116 cell line (AID 743292; active = well fitted cell-killing curve with a large enough effect; note: % is set by controls: 0 for no effect and ±100 for the full control effect; nearly all actives have a fitted effect of over 55% in size); settings: p53RE-bla HCT-116 viability, ATP luminescence, 16 h; series mostly up to 95 µM
How it was run: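 Compound-exposed HCT-116 (p53RE-bla) cells, 4,000 per well, were kept 16 h at 37 C following a 5 h preincubation. Cell number was estimated from total ATP by CellTiter-Glo luminescence read after 30 min at room temperature.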

[3] = molecular target: Nuclear receptor subfamily 1 group I member 2 (Rattus norvegicus) (UniProt Q9R1A7); assay: qHTS assay for small molecule activators of the rat pregnane X receptor (rPXR) signaling pathway (AID 651751); settings: rPXR reporter cells, luciferase (One-Glo), 24 h; note: 0% is about no effect
[4] = qHTS assay for small molecule activators of the human pregnane X receptor (PXR) signaling pathway (AID 720659); settings: DPX-2 HepG2 CYP3A4-luciferase, 24 h; series mostly up to 92.3 µM; note: 0% is about no effect

Sequence of Nuclear receptor subfamily 1 group I member 2 (Rattus norvegicus) (Q9R1A7 whole entry, looked up): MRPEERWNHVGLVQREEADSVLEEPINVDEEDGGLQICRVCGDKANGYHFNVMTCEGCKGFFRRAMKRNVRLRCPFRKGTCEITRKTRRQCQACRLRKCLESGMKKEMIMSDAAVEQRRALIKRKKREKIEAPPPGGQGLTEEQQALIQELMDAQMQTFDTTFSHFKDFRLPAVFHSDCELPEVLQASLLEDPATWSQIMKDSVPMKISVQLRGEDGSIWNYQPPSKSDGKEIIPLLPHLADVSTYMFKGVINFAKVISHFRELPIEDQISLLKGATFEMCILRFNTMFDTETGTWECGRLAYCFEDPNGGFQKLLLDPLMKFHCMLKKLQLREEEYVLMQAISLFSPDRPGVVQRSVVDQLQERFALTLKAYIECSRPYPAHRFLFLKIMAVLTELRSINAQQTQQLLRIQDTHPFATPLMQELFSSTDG

CCCC(Cl)CCCC(Cl)CCC(Cl)CCC(Cl)CCC(Cl)CCCC(Cl)CCC (stereo unspecified)
inactive: max response [1] 8.25% | Potency [2] | max response [3] 2.04% | outcome [4]

CC(C)(c1cc(Br)c(OCC(Br)CBr)c(Br)c1)c1cc(Br)c(OCC(Br)CBr)c(Br)c1 (stereo unspecified)
inactive: max response [1] -17.5% | Potency [2] | max response [3] 6.37% | outcome [4]

CC1CCC2CC1C2(C)C (stereo unspecified)
inactive: max response [1] -8.03% | Potency [2] | max response [3] -2.72% | outcome [4]

CC(=O)c1ccc([N+](=O)[O-])cc1
inactive: max response [1] 5.77% | Potency [2] | max response [3] -4.15% | outcome [4]

O=C(O)c1cc(Cl)cc(Cl)c1
inactive: max response [1] 9.31% | Potency [2] | max response [3] -3.46% | outcome [4]

O=[N+]([O-])c1c(Cl)cc(Cl)cc1Cl
inactive: max response [1] 8.66% | Potency [2] | max response [3] 9.05% | outcome [4]

Clc1ccccn1
inactive: max response [1] -2.77% | Potency [2] | max response [3] -2.56% | outcome [4]

CCOCCOCC
inactive: max response [1] 0.474% | Potency [2] | max response [3] -2.52% | outcome [4]

ICCc1ccccc1
inactive: max response [1] -14.1% | Potency [2] | max response [3] -1.67% | outcome [4]

Cc1ccc(Br)cc1
inactive: max response [1] -7.93% | Potency [2] | max response [3] 10.2% | outcome [4]

CNC(=O)c1ccccc1
inactive: max response [1] 8.06% | Potency [2] | max response [3] -4.07% | outcome [4]

O=C(O)c1ccc(Cl)cc1Cl
inactive: max response [1] 4.16% | Potency [2] | max response [3] 4.22% | outcome [4]

O=Cc1ccc(Cl)cc1
inactive: max response [1] -6.94% | Potency [2] | max response [3] -2.77% | outcome [4]

O=[N+]([O-])c1cccc(C(F)(F)F)c1
inactive: max response [1] 0.368% | Potency [2] | max response [3] -1.97% | outcome [4]

CCCCCCC(=O)O
inactive: max response [1] -7.36% | Potency [2] | max response [3] -2.97% | outcome [4]

CC1CCCO1 (stereo unspecified)
inactive: max response [1] -15.7% | Potency [2] | max response [3] -1.92% | outcome [4]

Nc1cc([N+](=O)[O-])ccc1C(=O)O
inactive: max response [1] -6.72% and -9.32% | Potency [2] | max response [3] -5.92% and 1.25% | outcome [4]

CCCC(C)CO (stereo unspecified)
inactive: max response [1] -5.68% | Potency [2] | max response [3] 0.794% | outcome [4]

CC(C)CO
inactive: max response [1] 4.23% | Potency [2] | max response [3] 1.55% | outcome [4]

O=[N+]([O-])c1cc(C(F)(F)F)ccc1Cl
inactive: max response [1] -0.584% | Potency [2] | max response [3] 0.829% | outcome [4]

c1ccsc1
inactive: max response [1] 6.51% | Potency [2] | max response [3] -1.04% | outcome [4]

C1CCOC1
inactive: max response [1] -1.37% | Potency [2] | max response [3] 2.84% | outcome [4]

Cc1cccc2cccnc12
inactive: max response [1] -0.0071% | Potency [2] | max response [3] -0.272% | outcome [4]

O=C1CCCCC1
inactive: max response [1] -3.35% | Potency [2] | max response [3] 2.79% | outcome [4]

CN(C)c1cccc(O)c1
inactive: max response [1] -2.96% | Potency [2] | max response [3] 1.23% | outcome [4]

CCCCCCC=O
inactive: max response [1] 5.62% | Potency [2] | max response [3] -7.57% | outcome [4]

CC(O)CC(C)O (stereo unspecified)
inactive: max response [1] 7.82% | Potency [2] | max response [3] 6.25% | outcome [4]

CC(=O)OC(C)=O
inactive: max response [1] 3.19% | Potency [2] | max response [3] 5.82% | outcome [4]

CC(=O)c1cccc([N+](=O)[O-])c1
inactive: max response [1] -8.78% | Potency [2] | max response [3] -2.86% | outcome [4]

CCCCN(CCO)CCCC
inactive: max response [1] -7.26% | Potency [2] | max response [3] 1.69% | outcome [4]

NC=O
inactive: max response [1] -0.0358% | Potency [2] | max response [3] -1.14% | outcome [4]

CCNc1ccccc1
inactive: max response [1] -1.34% | Potency [2] | max response [3] -2.55% | outcome [4]

Oc1cccc(Nc2ccccc2)c1
inactive: max response [1] 2.73% | Potency [2] | max response [3] 5.07% | outcome [4]

NC(=O)c1cccc([N+](=O)[O-])c1
inactive: max response [1] -1.82% | Potency [2] | max response [3] 6.83% | outcome [4]

Oc1c(Cl)ccc(Cl)c1Cl
inactive: max response [1] 4.44% | Potency [2] | max response [3] 0.125% | outcome [4]

Nc1ccccc1S(=O)(=O)O
inactive: max response [1] -1.86% | Potency [2] | max response [3] -0.431% | outcome [4]

Cc1cccc(C(=O)O)c1[N+](=O)[O-]
inactive: max response [1] -1.21% | Potency [2] | max response [3] -0.47% | outcome [4]

c1ccc2n[nH]nc2c1
inactive: max response [1] -14.1% | Potency [2] | max response [3] -4.36% | outcome [4]

CC(=O)CCc1ccccc1
inactive: max response [1] 0.331% | Potency [2] | max response [3] 3.15% | outcome [4]

CN(C)CCCCl
inactive: max response [1] 7.77% | Potency [2] | max response [3] 3.08% | outcome [4]

CC(=O)OC(C)C
inactive: max response [1] 1.6% | Potency [2] | max response [3] -1.92% | outcome [4]

O=C(O)CCSSCCC(=O)O
inactive: max response [1] -9.15% | Potency [2] | max response [3] -1.84% | outcome [4]

Cc1ccc(CO)cc1
inactive: max response [1] 9.52% | Potency [2] | max response [3] 4.72% | outcome [4]

C=CC(=O)NC(C)C
inactive: max response [1] -0.14% | Potency [2] | max response [3] 3.94% | outcome [4]

O=[N+]([O-])c1ccccc1CCO
inactive: max response [1] -3.96% | Potency [2] | max response [3] 5.68% | outcome [4]

CCCCOCCOCCSC#N
inactive: max response [1] 5.15% | Potency [2] | max response [3] -2.98% | outcome [4]

O=C1OC(=O)c2c(Br)c(Br)c(Br)c(Br)c21
inactive: max response [1] 2.2% and -6.24% | Potency [2] | max response [3] -2.83% and 0.309% | outcome [4]

ClC/C=C/CCl
inactive: max response [1] 4.84% | Potency [2] | max response [3] 5.09% | outcome [4]

CC=C(Cl)Cl
inactive: max response [1] 5.81% | Potency [2] | max response [3] -4.19% | outcome [4]

COc1ccc(N)c(C)c1
inactive: max response [1] -3.7% | Potency [2] | max response [3] 7.59% | outcome [4]

Cc1c(C(=O)O)cccc1[N+](=O)[O-]
inactive: max response [1] 6.06% | Potency [2] | max response [3] 0.0854% | outcome [4]

CCC(O)C(C)(C)C (stereo unspecified)
inactive: max response [1] -6.59% | Potency [2] | max response [3] 7.53% | outcome [4]

NC(=O)CCCCC(N)=O
inactive: max response [1] 10.2% | Potency [2] | max response [3] 1.18% | outcome [4]

COc1cccc(N)c1
inactive: max response [1] -0.119% | Potency [2] | max response [3] 12.1% | outcome [4]

COC(=O)CS
inactive: max response [1] 3.47% | Potency [2] | max response [3] -1.83% | outcome [4]

C[C@@H]1CC2(OC[C@]3(C)O[C@H]23)O[C@H]2C[C@@]3(C)[C@@H]4CC[C@H]5C(C)(C)C(O[C@@H]6OC[C@@H](O)[C@H](O)[C@H]6O)CC[C@@]56C[C@@]46CC[C@]3(C)[C@@H]12 (stereo partly specified)
inactive: max response [1] -22.4% | Potency [2] | max response [3] 2.43% | outcome [4]

NC(=O)/N=N/C(N)=O
inactive: max response [1] 1.54% | Potency [2] | max response [3] -0.787% | outcome [4]

NS(=O)(=O)O
inactive: max response [1] 3.9% | Potency [2] | max response [3] -5.24% | outcome [4]

O=[N+]([O-])c1ccc(Cl)cc1Cl
inactive: max response [1] 0.0931% | Potency [2] | max response [3] -0.131% | outcome [4]

C/C=C1\CC2C=CC1C2 (stereo unspecified)
inactive: max response [1] 9.62% | Potency [2] | max response [3] 0.0305% | outcome [4]

CNC(=O)N(c1ccccc1)c1ccccc1
inactive: max response [1] 1.15% | Potency [2] | max response [3] 1.74% | outcome [4]

c1ccc(Nc2ccccc2)cc1
inactive: max response [1] -6.24% and -7.97% | Potency [2] | max response [3] 1.12% and -1.15% | outcome [4]

CC1(N)CCC(C(C)(C)N)CC1 (stereo unspecified)
inactive: max response [1] 3.33% | Potency [2] | max response [3] 1.15% | outcome [4]

Nc1c(Cl)cc(Cl)cc1Cl
inactive: max response [1] -2.95% | Potency [2] | max response [3] -2.23% | outcome [4]

CCCCC/C=C/C=C/C=O
inactive: max response [1] -1.02% | Potency [2] | max response [3] 5.82% and -4.16% | outcome [4]

CC(=O)Nc1ccccc1C
inactive: max response [1] -9.82% | Potency [2] | max response [3] -0.909% | outcome [4]

CC(=O)CC(C)C
inactive: max response [1] -6.25% | Potency [2] | max response [3] -2.17% | outcome [4]

Nc1cccc(O)c1
inactive: max response [1] 2.15% | Potency [2] | max response [3] -3.29% | outcome [4]

c1ccc2c(c1)ccc1ncccc12
inactive: max response [1] 0.663% | Potency [2] | max response [3] 10.2% | outcome [4]

CC(C)CCOC(=O)/C=C/c1ccccc1
inactive: max response [1] -10.1% | Potency [2] | max response [3] 0.15% | outcome [4]

Nc1cc(Cl)c(N)c(Cl)c1
inactive: max response [1] 3.57% and -5.3% | Potency [2] | max response [3] -6.29% and -6.62% | outcome [4]

Nc1cccc([N+](=O)[O-])c1
inactive: max response [1] -2.77% | Potency [2] | max response [3] -4.93% | outcome [4]

COc1ccc(OC)cc1
inactive: max response [1] -1.36% | Potency [2] | max response [3] 2.22% | outcome [4]

C=C(C)C(=O)OCCCCCCCCCC
inactive: max response [1] -5.31% | Potency [2] | max response [3] 3.26% | outcome [4]

CCc1ccccc1
inactive: max response [1] -3.72% | Potency [2] | max response [3] -0.471% | outcome [4]

CCCC=O
inactive: max response [1] -2.32% | Potency [2] | max response [3] 1.21% | outcome [4]

O=C(O)/C=C/C(=O)O
inactive: max response [1] -0.445% | Potency [2] | max response [3] 2.11% | outcome [4]

Cc1ccc(C(C)(C)C)cc1
inactive: Potency [2] | max response [3] -0.498% | outcome [4]
